Measurements reported in PubChem BioAssay AID624256 (NMMLSC, 2012).
Among all 360,000 compounds or so, about 3,700 (1%) were called active. Roughly 2% stayed inconclusive and do not appear here.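 Rule for the calls: active = normalized GFP-positive differentiation at or above the plate's own cutoff, the solvent-only control mean plus 3 SD; inconclusive = no clear call, values can overlap the other calls; inactive = the rest.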 The list comes from a sample in which actives are over-represented; it also holds similar structures and randomly drawn compounds.

assay: HoxA9-arrested leukemia cell differentiation promoters – flow cytometry, MLPCN library, primary screen (AID 624256); conditions: ER-HoxA9 myeloid progenitors, lysozyme-GFP differentiation, at 10 µM; GFP+ MAC1+ double positive: measured here: differentiation confirmed by MAC1 staining, stronger effect = higher value; normalized GFP-positive differentiation: stronger effect = higher value;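 for GFP+ MAC1+ double positive: cells exposed to compound for four days before flow analysis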;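 for normalized GFP-positive differentiation: cells exposed to compound for four days before flow analysis; 0% = DMSO wells and 100% = fulvestrant positive control at 5 µM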

Compound	GFP+ MAC1+ double positive [%]	outcome	normalized GFP-positive differentiation
CN(CCO)C(=O)c1nc[nH]c1C(=O)N(C)Cc1ccccc1	0.2	inactive	–
CC(C)C[C@H]1CNC(=O)C(=O)N1C[C@H]1CCCN1C[C@H](Cc1ccc(O)cc1)N1C[C@H](CC(C)C)N(CC2CCCCCC2)C(=O)C1=O	1.3	inactive	–
CCCNC(=O)C1(C)CCN(C(=O)c2cc(F)ccc2C)C1 (stereo not given)	1.2	inactive	–
O=C1Nc2ccc(Br)cc2/C1=N/N=C/C1=C(N2CCOCC2)C(=C\c2ccccc2)/CC1	0.4	inactive	–
CCOC(=O)c1c(-c2cccc(C)c2)csc1NC(=O)c1c(-c2ccccc2)noc1C	15.3	–	89% (active)
Cc1c(C(=O)OCC(=O)N(CCC#N)c2ccccc2)oc2c1ccc1ccccc12	5	–	26.9% (active)
CCOC(=O)C1=CCC(c2ccc(F)cc2)N(S(=O)(=O)c2ccc(C)cc2)C1 (stereo not given)	0.9	inactive	–
CCCOC(=O)Cc1c(O)c2ccccc2[nH]c1=O	0.6	inactive	–
COc1ccc(NC(=O)Cn2nnc(C(=O)NCCc3ccc(OC)c(OC)c3)c2N)cc1	1	inactive	–
CN(C)C(=O)c1cccc(-c2cnc3c(NC=O)cc(-c4ccc(F)cc4)cn23)c1	1.2	inactive	–
O=C(NCCS(=O)(=O)N1CCN(c2ccccc2F)CC1)c1ccc(Br)o1	2.9	inactive	–
CN1/C(=c2/s/c(=C3/C(=O)N(c4ccccc4)NC3=Nc3ccccc3)n(C)c2=O)C(C)(C)c2ccccc21	13.2	–	200% (active)
O=S1(=O)CC(N2CCN(CCO)CC2)CN1C1CCCC1 (stereo not given)	1	inactive	–
Cc1cccc(C)c1NC(=O)C(c1cccc2ccccc12)n1c(=O)c(-c2ccco2)nc2ccccc21 (stereo not given)	3.2	inactive	–
CCCCCCc1cc2cc(-c3nnc(-c4ccccc4)o3)c(=O)oc2cc1O	56.6	–	197% (active)
COc1cccc(/C=C2\Sc3ccc(C(=O)NCC4CCCO4)cc3N(C)C2=O)c1 (stereo not given)	3.7	inactive	–
COCCCn1cc(CN2CC(N(C)C)CS2(=O)=O)nn1 (stereo not given)	0.8	inactive	–
Clc1cccc(Cc2c(-c3cccc(Cl)c3)nc3ccc(Cl)cn23)c1	0.4	inactive	–
COc1ccc(Sc2ccc(NC(=O)c3cccc(Cl)c3)cc2C#N)cc1	1.1	inactive	–
Cn1nc(C(F)(F)F)c2cc(C(=O)N3CCOCC3)sc21	0.1	inactive	–
CC(=O)c1c(C)[nH]c(C(=O)NCCCN2CCCC2)c1C	0.6	inactive	–
CN(C(=O)c1cccc([N+](=O)[O-])c1)c1ccccc1C(=O)NCc1ccccc1	2.5	–	45.3% (active)

Compound	GFP+ MAC1+ double positive [%]	outcome	normalized GFP-positive differentiation
Cn1cnc(S(=O)(=O)N2C[C@@H](O)COC[C@@H]3O[C@H](CC(=O)NC4CCC4)CC[C@H]32)c1	3.2	inactive	–
Cc1ccc(S(=O)(=O)N2CCCCC2)cc1NC(=O)c1cccnc1	1.2	inactive	–
COc1ccc(-c2[nH][nH]c(=O)c2NC(=O)c2ccc([N+](=O)[O-])cc2)cc1	0.8	inactive	–
CC1CCCC(NC(=O)CN2CCN(Cc3ccc(Cl)cc3)C2=O)C1C (stereo not given)	11.3	–	111% (active)
CN1OC[C@@H]2CN(C(=O)c3cccnc3)[C@H](c3ccc(N4CCCCC4)cc3)C[C@@H]21	1.2	inactive	–
Cc1ccc(C(=O)Cn2cccn2)cc1	0.3	inactive	–
CCN(C(=O)COC(=O)c1ccccc1O)c1cccc2ccccc12	0.7	–	11.2% (active)
CCC(c1nc2ccccc2[nH]1)n1c(=O)c(-c2cccs2)nc2ccccc21 (stereo not given)	2.5	inactive	–
Nc1ccccc1SC(C[N+](=O)[O-])c1ccccc1 (stereo not given)	1.1	inactive	–
Cc1[nH]c(=O)c(C(=O)/C=C/c2ccccc2)c2c1CCCC2	10.9	–	31.7% (active)
O=C(NCc1ccccc1Cl)C1CCCN1S(=O)(=O)c1ccc(F)cc1 (stereo not given)	0.6	inactive	–
Cc1ccc(CSCC2Nc3ccc(C(=O)N4CCN(c5ccc(F)cc5)CC4)cc3NC2=O)cc1 (stereo not given)	1.7	inactive	–
CC1(C(=O)NCc2ccccc2)CSCC(=O)N1CCCn1ccnc1 (stereo not given)	4.4	inactive	–
CSc1ccc(CN2CCC2(C)C(=O)NCc2ccccc2Br)cc1 (stereo not given)	0.7	inactive	–
Cc1ccc2[nH]c3c(=O)n(Cc4ccccn4)cnc3c2c1	3	inactive	–
CCN1C(=O)[C@@H]2[C@@H]3CN(S(=O)(=O)c4ccccc4C)[C@@H](c4ccc(Cl)cc4)[C@@H]3C(=O)C[C@@H]2C1=O	0.5	inactive	–
O=C(Nc1ccc(S(=O)(=O)NCC2CCCO2)cc1)c1ccc(F)cc1 (stereo not given)	0.4	inactive	–
CC(C)(C)C1CCC(=O)N2CCC[C@]2(c2ccccc2)C1 (stereo not given in full)	1	inactive	–
CCOC(=O)C1=CC[C@@H](c2ccccc2)N(S(=O)(=O)c2ccc(C)cc2)[C@H]1c1ccc(CC)cc1	0.9	inactive	–
CC1(C(=O)NS(=O)(=O)c2ccccc2)CCN1C(=O)c1ccccc1 (stereo not given)	0.9	inactive	–
O=C1NC[C@H](CCCCN2C[C@H](Cc3ccccc3)N(Cc3ccccc3)C(=O)C2=O)N(CCc2ccc(O)cc2)C1=O	1	inactive	–
CCOC(=O)N1CCN(C(=O)C2CC(c3ccc(F)cc3)=NO2)CC1 (stereo not given)	1.8	inactive	–

Compound	GFP+ MAC1+ double positive [%]	outcome	normalized GFP-positive differentiation
CCOC(=O)C1CCCN(C(=O)c2cccc3ccccc23)CC1 (stereo not given)	1.7	inactive	–
O=C(c1cc(-c2ccco2)nc2ccccc12)N(Cc1nnc(-c2ccc(Cl)cc2)o1)C1CC1	1.9	–	11.9% (active)
COC(=O)[C@@]12C[C@@H](CC(=O)N3CCC(c4ccccc4)CC3)C(=O)N(Cc3ccccc3)C1=CCC(C)(C)C2	1.2	inactive	–
N#CCC(=O)NC(=O)NCC1CC1	1.2	inactive	–
CCN(CC)S(=O)(=O)c1cc(C(=O)Nc2cc(S(=O)(=O)N3CCOCC3)ccc2N2CCCC2)ccc1F	0.3	inactive	–
CN(C)CCNC(=O)c1cccc(-c2cnc3c(NC=O)cc(-c4cccc(C(F)(F)F)c4)cn23)c1	2.2	inactive	–
CC(NC(=O)COC(=O)c1ccc(Cl)cc1O)c1ccc(F)cc1 (stereo not given)	6.2	–	140% (active)
COc1ccc(CNC(=O)[C@H](Cc2c[nH]c3ccccc23)NC(C)=O)cc1OC	0.3	inactive	–
CCc1nc2oc3ccccc3c(=O)c2c(=O)n1Cc1ccc(OC)cc1	3.7	–	16.2% (active)
CSCCC(c1nnnn1Cc1ccccc1)N1CCN(C/C=C/c2ccccc2)CC1 (stereo not given)	1.1	inactive	–
COc1cc2[nH]c(O)c(C=O)c2cc1OC	0.7	inactive	–
CCCc1cc(-c2n[nH]c(=S)n2Cc2ccccc2)cs1	5.8	inactive	–
COC(=O)Cc1ccc(NC(=S)NCc2ccco2)cc1	0.6	inactive	–
Clc1ccc(-n2nnnc2-c2cnc(-c3ccccn3)nc2-c2cccs2)cc1	0.7	inactive	–
Cc1ccc2nc(-c3ccccc3)c(CC3CCCCC3)n2c1	0.3	inactive	–
CSCCC(NS(=O)(=O)c1ccc(C)cc1)C(=O)N1CCCC1 (stereo not given)	1.3	inactive	–
CN(C)CCCNC(=O)/C=C/c1ccc(OCc2c(F)cccc2Cl)cc1	0.3	inactive	–
CCOc1ccc(CCNC(=O)Nc2ccccc2)cc1OCC	0.6	inactive	–
CCc1ccc(C(=O)OCC(=O)Nc2cccc(S(=O)(=O)NC3=NCCCCC3)c2)cc1	0.1	inactive	–
Nc1ccc(C(=O)Nc2ccccc2N)cc1	1.3	–	21.2% (active)
CN(C)c1nccc(NCc2ccccc2)c1C#N	0.2	inactive	–
O=C(NC(c1ccc(-c2ccccc2)cc1)c1cnccn1)C1CCN(CCOc2ccc(Cl)cc2Cl)CC1 (stereo not given)	1.7	inactive	–

Compound	GFP+ MAC1+ double positive [%]	outcome	normalized GFP-positive differentiation
Cc1cc(=O)oc(C)c1C(=O)NCc1ccc(F)cc1	9.2	inactive	–
COc1ccc(Cn2c(=O)oc3ccccc32)cc1	0.5	inactive	–
CC(=O)N1Cc2cc(C(=O)NCc3cccc(F)c3)nc(-c3cccc(C4=CCCC4)c3)c2[C@H]1CCO	0.3	inactive	–
O=C(NNc1c2ccccc2nc2ccccc12)c1cc2ccccc2cc1O	2.5	–	28.5% (active)
CSCCC(C(=O)NC(C)(C)C)n1c(-c2ccccc2)nc2ccccc21 (stereo not given)	4	inactive	–
CC1=C(C(=O)N(C(C)C)C(C)C)CC(CC(=O)NCC2CCCCC2)C(=O)N1Cc1ccccc1 (stereo not given)	0.3	inactive	–
CNC(=S)N/N=C/c1ccc(OCc2ccccc2)c(Br)c1	0.2	inactive	–
CCOC(=O)c1c(-c2ccc(C)cc2)csc1/N=C(\C)C1=C(O)c2ccccc2C1=O	10.3	–	142% (active)
COCOc1cccc(CN2CCC(C)(Oc3ccc(SC)cc3)C2)c1 (stereo not given)	0.7	inactive	–
Nc1nc(NCC2CCCO2)nc(Nc2ccccc2F)c1[N+](=O)[O-] (stereo not given)	0.2	inactive	–
COc1ccc(C2CC(c3cccc(OC)c3)=NN2c2ccc(S(N)(=O)=O)cc2)cc1 (stereo not given)	8.9	–	14.9% (active)
CCCc1nc2c3ccccc3ccn2c1Cc1ccccc1C(F)(F)F	1.1	inactive	–
CC(NC(=O)COC(=O)CCC(=O)c1ccc(Cl)cc1)c1ccccc1 (stereo not given)	0.8	inactive	–
O=C(/C=C/c1ccc(OCc2c(F)cccc2Cl)cc1)N1CCOCC1	32	–	144% (active)
CC(C)(C)OC(=O)CNC(=O)c1[nH]cnc1C(=O)N[C@@H](Cc1ccccc1)C(=O)OCc1ccccc1	10	–	21.4% (active)
COc1cccc(NC(=O)[C@H](Cc2c[nH]c3ccccc23)NC(=O)[C@@H]2Cc3ccccc3CN2)c1	5.1	–	8.43% (active)
CC(NC(=O)c1cccc(S(=O)(=O)N2CCc3ccccc3C2)c1)c1ccco1 (stereo not given)	0.3	inactive	–
C[C@]12c3[nH]c4ccc(Cl)cc4c3CCN1C(=O)[C@@H](CC(=O)NCCCn1ccnc1)C[C@@H]2C(=O)N1CCOCC1	0.6	inactive	–
COc1ccccc1C(=O)N/C(=C/c1ccco1)C(=O)Nc1ccc(C(=O)O)cc1	1.5	inactive	–
